Assay in all cases: NCI-60 one-dose screen, 48 h (100 = growth as untreated, 0 = no growth, -100 = all killed)
Common to all, as to details: 10 µM unless noted

Assay [1] has as its system HCT-15 colon.
The subject of assay [2] is HT29 colon.
The test system of assay [3] is SNB-75 CNS.
For assay [4], the system named is U251 CNS.
Assay [5] has as its system PC-3 prostate.
In assay [6] the test system is SK-MEL-5 melanoma.
The subject of assay [7] is UACC-62 melanoma.
The test system of assay [8] is LOX IMVI melanoma.
Assay [9] concerns SK-MEL-28 melanoma.
Assay [10] deals with SNB-19 CNS.

This is part of a sample that, as a whole, favours compounds with a hit. Of some 83,000 tested, about 20% had one in any assay.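 Compound tested at a single concentration for 48 hours in 96-well plates; a percent growth value below 10 was scored as active.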 Unmarked numbers belong to inactive results. Active and inactive are the calls of the source.

Turning to `CC(=O)[C@H]1CC[C@H]2[C@@H]3CC[C@H]4C[C@H](N)CC[C@]4(C)[C@H]3CC[C@]12C`, the growth in [1] was 64.5%; in [2] it was 13.7%; in [3], 49.5%; in assay [4] it was 69.2%; in [5], 62.1%; in [6], 62.8%. Besides, the growth in [7] was 80.9%; in [8], 69.4%; in [9], 86.2%.

As to `O=C(N/N=C\c1ccc(N(CCCl)CCCl)cc1Cl)c1cccnc1`, the growth in assay [1] is 79.9%; in assay [3], 86.6%; in assay [10], 89%; in assay [4] it was 65.2%; in assay [5], 92.9%; in assay [6] it was 72.6%. The values for the growth in assay [7], in assay [8] and in assay [9] were -40.4% (active), 87.1% and 98.5%, respectively.

With `Fc1cccc(NCOOC2(OOCNc3cccc(F)c3)CCCCC2)c1`, the growth is 99.2% in assay [1]; 96% in assay [2]; 96.2% in assay [10]; 102% in assay [4]; 88.9% in assay [5]; 95.2% in assay [6]. Also, the growth in assay [7] is 104%; in assay [8] it was -68.9% (active); in [9], 109%.

For `CCCCC1(CCC)C(=O)NC(=S)NC1=O`, the growth was 93.7% in assay [1]; 105% in assay [2]; 77.5% in assay [3]; 95.9% in [4]; 80.4% in assay [5]; 104% in assay [6]. For the same molecule, the values for the growth in [7], in [8] and in [9] were 104%, 103% and 108%, respectively.

Turning to `Clc1ccc(N2COOC3(OOC2)C2CC4CC(C2)CC3C4)cc1`, the growth in [1] is 64%; in [2], 60%; in assay [10], 74.3%; in [4], 28.4%; in assay [5] it was 53.7%; in assay [6], 55.5%. Further, the growth in [7] is 39.4%; in [8] it was -83.1% (active); in [9], 103%.

For `COc1ccc(C2=N[C@@H](Cc3ccccc3)C(=O)Nc3ccsc32)cc1`, the growth in [1] is 34.7%; in assay [2], 17.9%; in [10] it was 69.8%; in assay [4] it was 42.7%; in assay [5], 59.1%; in assay [6], 34.9%. Besides, the figures for the growth in assay [7], in [8] and in [9] were 16.9%, 47.6% and 54.5%, respectively.

As for `Clc1cccc(NCOOC2(OOCNc3cccc(Cl)c3)CCCCCC2)c1`, the growth in assay [1] is 93.2%; in assay [2], 102%; in [10], 93.2%; in assay [4] it was 101%; in [5], 91.2%; in assay [6], 93.7%. Further, the growth is 102% in [7], -85.2% (active) in assay [8] and 107% in [9].

For the molecule `Clc1cccc(N2COOC3(OOC2)C2CC4CC(C2)CC3C4)c1`, the growth is 94.6% in [1]; 85.2% in assay [2]; 101% in assay [10]; 35.8% in assay [4]; 74.8% in [5]; 86.5% in assay [6]. Moreover, the growth in assay [7] was 93.3%; in assay [8], -63.4% (active); in [9], 114%.

Turning to `Fc1ccc(N2COOC3(OOC2)C2CC4CC(C2)CC3C4)cc1`, the growth is 88.6% in assay [1]; 102% in assay [2]; 95.5% in assay [10]; 97.1% in assay [4]; 90.4% in assay [5]; 101% in [6]. Further, the growth was 76.5% in [7], -82.2% (active) in assay [8] and 100% in assay [9].

As for `CCCCCCC(=O)NC1=C(N2CC2)C(=O)C(NC(=O)CCCCCC)=C(N2CC2)C1=O`, the growth in [1] was 69%; in assay [2], 19.2%; in assay [10], 60.6%; in [4], 52.1%; in [5], 35.4%; in [6] it was 52.4%. In addition, the growth in [7] is 30.6%; in [8] it was 33.5%; in assay [9] it was 81.5%.

Take `COC(=O)CCC1=C(C)c2cc3[n-]c(cc4nc(cc5[n-]c(cc1n2)c(CCC(=O)OC)c5C)C=C4C)cc3C.[Cd+2]`: the growth is 35.5% in [1]; 28.8% in assay [2]; 73.9% in [10]; 61% in assay [4]; 33.9% in assay [5]; -7.46% (active) in assay [6]. For the same molecule, the growth in assay [7] is 24.1%; in assay [8], 44.3%; in [9], 68.8%.

`COc1ccc(NC([Se])=NC23CC4CC(CC(C4)C2)C3)cc1`: the growth in [1] was 9.68% (active); in [2], 5.56% (active); in [10], 15.7%; in assay [4], -31% (active); in [5], 7.99% (active); in assay [6] it was -85.5% (active). Further, the growth in assay [7] is -24.3% (active); in assay [8] it was 3.59% (active); in assay [9] it was 13.2%.

`C[N+]12CN3CN(CN(C3)C1)C2`: the growth in assay [1] is 110%; in assay [2], 99.3%; in assay [3] it was 46.8%; in [4] it was 100%; in [5] it was 81.3%; in [6], 112%. For the same molecule, the growth in [7] was 104%; in [9] it was 106%.

For the molecule `Nc1nnnc2nc[nH]c12`, the growth is 20.9% in assay [1]; 38.4% in [2]; 45.8% in [3]; 19.4% in [4]; 11.5% in [5]; 33.8% in assay [6]. Besides, the growth was -50.9% (active) in assay [7] and 14.8% in assay [9].

Take `COc1cc([C@@H]2c3cc4c(cc3[C@H](OC(C)=O)[C@H]3COC(=O)[C@@H]23)OCO4)cc(OC)c1OC`: the growth is 11.8% in assay [1]; 1.62% (active) in assay [2]; 4.62% (active) in assay [3]; 8.16% (active) in assay [4]; 15% in assay [5]; -20.9% (active) in assay [6]. Further, the growth is 18.5% in assay [7], 27.3% in [8] and 48.6% in [9].

For `Cc1ccc(N2COOC3(OOC2)C2CC4CC(C2)CC3C4)cc1`, the growth in [1] was 96.6%; in assay [2], 97.5%; in [10], 106%; in assay [4], 96.1%; in [5], 93.5%; in assay [6] it was 90.5%. Further, the growth in assay [7] is 109%; in [8], -61.6% (active); in [9], 103%.

Turning to `Cn1cccc1C1CC(=O)N(CCC[Se]C#N)C1=O` (stereo not given), the growth in assay [1] is -56.5% (active); in assay [2], 7.03% (active); in assay [10], -65.2% (active); in assay [4], -85.5% (active); in assay [5], 6.15% (active); in assay [6] it was -51.9% (active). The growth in assay [7] was 27%; in assay [8], -66.8% (active); in [9], -6.1% (active).

Consider `CC1=C(O)[C@@](C)(CCCCC[C@H](C)CCCCc2ccc(O)cc2)OOC1=O`, for which the growth is 98.3% in [1]; 105% in assay [2]; 101% in [10]; 92.8% in [4]; 75.4% in assay [5]; 102% in assay [6]. In addition, the values for the growth in assay [7], in assay [8] and in assay [9] were 79.2%, 69.8% and 114%, respectively.

`C1CCC2(CC1)OOCNCOO2`: the growth is 99.3% in [1]; 97.7% in assay [2]; 113% in assay [10]; 105% in assay [4]; 98% in assay [5]; 93.5% in assay [6]. Moreover, the growth in assay [7] is 113%; in assay [8] it was -76.6% (active); in [9], 110%.

Turning to `NC(=O)C(Br)c1ccccc1` (stereo not given), the growth in [1] is 58%; in assay [2] it was 86.2%; in assay [10] it was 90.6%; in [4] it was 86.8%; in assay [5] it was 94.3%; in assay [6] it was 82.9%. Also, the growth was 88% in [7], 56.8% in [8] and 97.2% in [9].

Consider `COc1cc([N+](=O)[O-])c2nc(C)ccc2c1[N+](=O)[O-]`, for which the growth was 92.9% in [1]; 109% in assay [3]; 95.2% in [10]; 90% in assay [4]; 93.9% in assay [5]; 93.6% in assay [6]. The values for the growth in [7], in assay [8] and in [9] were 86.7%, 71.5% and 103%, respectively.

In the case of `CC[S][Hg][Cl]`, the growth is 104% in assay [1]; 93.6% in [3]; 106% in [10]; 99.6% in [4]; 103% in assay [5]; 106% in [6]. Besides, the growth in [7] is 103%; in assay [9], 111%.

The values above are taken from PubChem BioAssay (NCI).
